# Data taken from PubChem BioAssay.
# Biological target: Follistatin-related protein 3 (Homo sapiens) (UniProt O95633)
# Assay: compounds binding follistatin-related protein 3 – biochemical, small-molecule microarray, 635 nm fluorescence, primary screen (AID 1105);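 also: score merges emission near 667 nm and signal to noise per printed spot across three slides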
# Conditions: FSTL3 binding, higher = more signal
# Follistatin-related protein 3 (Homo sapiens), sequence (O95633 whole entry, looked up): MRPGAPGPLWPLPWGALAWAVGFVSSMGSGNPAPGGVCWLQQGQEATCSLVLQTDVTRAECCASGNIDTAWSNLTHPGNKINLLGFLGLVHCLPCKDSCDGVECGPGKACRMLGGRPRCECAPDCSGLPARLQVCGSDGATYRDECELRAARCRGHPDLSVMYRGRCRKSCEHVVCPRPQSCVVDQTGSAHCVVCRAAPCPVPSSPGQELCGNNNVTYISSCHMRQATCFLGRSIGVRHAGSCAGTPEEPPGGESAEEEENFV
row,SMILES,composite z-score
1,CCOC(=O)C[C@H]1[C@H](OC(=O)c2ccc(-c3ccccc3)cc2)[C@@H](NC(=O)c2ccccc2)c2cc(OCCCO)ccc2N1C(=O)c1ccc2ccccc2n1,0.309
2,O=c1cccc(-c2ccccc2Cl)o1,-0.0893
3,C=CCC(OC(C)=O)[C@@H]1[C@@H](N(Cc2cc3ccccc3o2)C(=O)Cc2ccc(OC)cc2)c2cc(OCCCO)ccc2N1C(=O)c1ccc2ccccc2c1 (stereo not given in full),-0.0573
4,CS(=O)(=O)CCOC(=O)C1=CC(CCCO)=CC(c2ccc(CN3CCCC3)cc2)N(Cc2cccc(OC(F)(F)F)c2)C=C1C(=O)OCCS(C)(=O)=O (stereo not given),0.945
5,O=C1[C@@]23C=C(Br)[C@H](C[C@@H]2COC3)[C@]12CO2,-0.858
6,O=C(CS)NCCCCCNC(=O)[C@H]1C[C@H]2C(=O)NCC(=O)N2[C@H]1c1ccc(O)cc1,-0.749
7,CC(c1ccccc1)C(O)C1C=CC2C(=O)N(c3ccccc3)C(=O)C2N1Nc1ccccc1 (stereo not given),1.46
8,COC(=O)c1c(CC[C@@H](CO)NC(=O)NCCc2c[nH]c3ccccc23)oc(C(=O)Cc2ccccc2)c1C(=O)OC,0.321
9,O=C(O)[C@H]1C[C@H]2C(=O)N3CCC[C@H]3C(=O)N2[C@H]1c1ccc(O)cc1,-0.949
10,Cc1c(NC(=O)/C(C#N)=C/c2cccc([N+](=O)[O-])c2)c(=O)n(-c2ccccc2)n1C,0.53
11,CCOC(=O)C1=CCC(c2ccc(F)cc2)N(S(=O)(=O)c2ccc(C)cc2)C1 (stereo not given),0.249
12,COC(=O)C(CC#Cc1ccc2c(c1)[C@]1(C(=O)N2)[C@H](c2ccc(O)cc2)N2[C@H](c3ccccc3)[C@H](c3ccccc3)OC(=O)[C@H]2[C@@H]1C(=O)N1CCN(c2ncccn2)CC1)C(=O)OC,0.655
13,O=C1O[C@H](c2ccccc2)[C@H](c2ccccc2)N2[C@H]1[C@@H](C(=O)NC[C@H](O)c1ccccc1)[C@]1(C(=O)Nc3ccccc31)[C@H]2c1ccc(O)cc1,0.749
14,COCCOC(=O)N1C(=O)[C@@]2(c3cc(C#Cc4ccc(OC)cc4)ccc31)[C@H](c1ccc(O)cc1)N1[C@H](c3ccccc3)[C@H](c3ccccc3)OC(=O)[C@H]1[C@@H]2C(=O)Nc1nc2ccccc2s1,0.899
15,CC(C)=CCCC(C)=CC(O)C1C=CC2C(=O)N(c3ccccc3)C(=O)C2N1Nc1ccc(C(C)C)cc1 (stereo not given),0.966
16,O=C(O)[C@H](Cc1ccccc1)n1cc(-c2ccccc2)nn1,0.179
17,COC(=O)C(CC#Cc1ccc2c(c1)[C@]1(C(=O)N2)[C@H](c2ccccc2OCCO)N2[C@H](c3ccccc3)[C@H](c3ccccc3)OC(=O)[C@H]2[C@@H]1C(N)=O)C(=O)OC,0.412
18,[N-]=[N+]=Nc1ccccc1C[C@]1(C(=O)NCC(O)CO)N=C(c2ccc(OCCCO)cc2)O[C@H]1c1ccccc1 (stereo not given in full),-0.107

row,SMILES,composite z-score
1,Cc1ccc([C@H]2C(C(=O)O)=CCN2S(=O)(=O)c2ccc(C)cc2)cc1,0.312
2,[N-]=[N+]=Nc1ccccc1C[C@]1(C(=O)NCc2ccccc2)N=C(c2ccc(OCCCO)cc2)O[C@H]1c1ccccc1N=[N+]=[N-],0.646
3,CC(=O)NCCCC[C@@H]1NC(=O)[C@H]2C[C@@H](C(=O)O)[C@@H](c3ccc(O)cc3)N2C1=O,1.44
4,COCCOC(=O)N1C(=O)[C@@]2(c3cc(C#CC4(O)CCCCCC4)ccc31)[C@H](C(=O)Nc1nc3ccccc3s1)[C@H]1C(=O)O[C@H](c3ccccc3)[C@H](c3ccccc3)N1[C@@H]2c1ccccc1OCCO,1.05
5,COCC(=C=CC[C@H](O)c1cccc(OCCO)c1)C[C@H](O)c1cc(Cl)cc(Cl)c1O,0.785
6,[N-]=[N+]=Nc1ccccc1[C@H]1OC(c2ccc(OCCCO)cc2)=N[C@@]1(Cc1ccccc1)C(=O)N1CCOCC1,1.07
7,CCCCC(O)C1C=CC2C(=O)N(C)C(=O)C2N1N1CCCCC1 (stereo not given),0.574
8,COc1ccc(NC(=O)O[C@H]2[C@H](OC(=O)c3cc4ccccc4[nH]3)[C@@H](OC(=O)c3cc4ccccc4[nH]3)[C@@H](OC)O[C@@H]2CO)cc1,0.448
9,CN1C(=O)C2C=CC(C(O)c3c(F)cccc3Cl)N(NC(=O)OC(C)(C)C)C2C1=O (stereo not given),0.649
10,O=C(CS)NCCCCCNC(=O)[C@@H]1C[C@@H]2C(=O)NCC(=O)N2[C@@H]1c1ccc(O)cc1,0.157
11,COc1ccccc1CN1C(=O)c2ccccc2[C@@]2(Cc3ccccc3N(CCCN(C)C)C2=O)[C@@H]1c1ccc(CO)cc1,0.76
12,[N-]=[N+]=NCc1ccccc1C[C@@]1(C(=O)NCC(O)CO)N=C(c2ccc(OCCCO)cc2)O[C@@H]1c1ccccc1 (stereo not given in full),-1.3
13,CCOC(=O)[C@H]1C/C=C/C[C@H](C(=O)OCC)C(=O)O[C@H]2[C@@H](OC)O[C@H](CO)[C@@H](OC(=O)c3ccc(Br)cc3)[C@@H]2OC1=O,0.366
14,O=C1OCC=C[C@H]2OC34C=CCN(Cn5nnc6ccccc65)C(=O)[C@H]3N(CCCCCO)C(=O)[C@@H]4[C@@H]12 (stereo not given in full),-0.77
15,COCC(=C=CC[C@H](O)c1cccc(OCCO)c1)CCO,0.688
16,O=C1NC(=O)C2C1C=CC(C(O)c1ccc(I)cc1)N2Nc1ccc(Cl)cc1Cl (stereo not given),0.425
17,COC(=O)[C@@]1(Cc2ccccc2)[C@H]2c3cc(C(=O)N(C)C)n(CCc4c[nH]c5ccc(O)cc45)c3C[C@H]2CN1C(=O)c1ccccc1,0.594
